# Compounds with a hit are over-represented: about 7.4% of the library has one in this group of screens.
# NPC1 promoter act: activators of NPC1 promoter; Huh7 NPC1 promoter luciferase reporter, 24 h; Potency, µM (top dose mostly 9.22 µM), for the others: at the top dose activation, most hits filed as activators; actives 2.4% (n = 320,000); note: % of control where 0% means no effect; nearly all actives have a fitted effect of over 60% in size
#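 Luminescence from an NPC1 promoter-driven luciferase reporter in stably transfected Huh7 cells was measured after 24 h compound treatment at 37 °C, followed by 10 min ambient incubation with luciferase detection reagent.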
# Luc counter: Kinase-Glo luciferase inhibition (counter-screen). Q27757. Kinase-Glo luciferase, ATP luminescence, 8 min. Potency, µM (series often up to 38.3 µM), for inactives: at the top dose activity change, negative = inhibition, actives largely listed as inhibitors. actives 0.28% (n = 200,000). AID 1379; note: % is set by controls: 0 for no effect and ±100 for the full control effect; nearly all actives have a fitted effect of over 60% in size
#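 Recombinant Kinase-Glo luciferase, 10 uM ATP (linear range), luciferin; imidazole pH 7.2 / KCl / MgCl2 / Tween / BSA buffer; 8 min RT; luminescence.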
# ELG1 genotoxic: genotoxicity induction in ELG1-luciferase HEK293T cells | HEK293T ELG1-luciferase reporter, luminescence, 16 h | Potency, µM (highest dose often 46 µM), inactives show top-dose activity change, positive = activation, usual class: activators | actives 1.3% (n = 330,000); note: % of control where 0% means no effect; nearly all actives have a fitted effect of over 60% in size
#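 Step 1: seed 2,000 HEK293T ELG1-luciferase cells per well. Step 2: add compound or DMSO, incubate 16 hr at 37 °C. Step 3: ONE-Glo, 30 min at room temperature, read luminescence.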
# FLuc modulator: counter-screen for miR-21 project: firefly luciferase inhibitors or activators. P08659. actives 6.9% (n = 360,000). Potency, µM (highest dose often 57.5 µM), inactives show top-dose activity change, negative = inhibition, hits mostly inhibitors. AID 588342. purified FLuc, Km substrates, luminescence inhibition;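 note: plate controls were vehicle for no effect and reference inhibitor for full effect; nearly all actives have a fitted effect of over 55% in size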
# Target sequence (P08659 whole entry, looked up): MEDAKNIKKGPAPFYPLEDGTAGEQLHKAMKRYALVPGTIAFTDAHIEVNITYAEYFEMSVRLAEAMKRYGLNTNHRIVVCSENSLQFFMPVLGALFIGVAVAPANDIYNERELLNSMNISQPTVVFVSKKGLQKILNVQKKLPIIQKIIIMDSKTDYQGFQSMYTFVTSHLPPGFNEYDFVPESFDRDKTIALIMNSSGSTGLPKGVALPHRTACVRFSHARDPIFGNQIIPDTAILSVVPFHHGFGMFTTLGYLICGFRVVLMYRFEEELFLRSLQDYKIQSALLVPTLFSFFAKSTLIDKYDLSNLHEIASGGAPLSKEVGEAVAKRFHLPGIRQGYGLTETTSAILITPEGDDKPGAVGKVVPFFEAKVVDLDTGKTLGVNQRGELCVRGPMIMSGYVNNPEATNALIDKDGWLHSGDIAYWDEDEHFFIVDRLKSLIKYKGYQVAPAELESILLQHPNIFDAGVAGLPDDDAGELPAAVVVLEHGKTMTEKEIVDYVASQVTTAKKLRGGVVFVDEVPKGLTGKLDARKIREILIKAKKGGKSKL
#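 Biochemical qHTS of compounds, final roughly 60 µM downward over six points, against 10 nM purified firefly luciferase using Km concentrations of substrates (10 uM D-luciferin, 10 uM ATP) in Tris acetate pH 7.5 buffer; luminescence output.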
# SMN2 splice up: SMN2 splice variant enhancement | HEK293 SMN2-luciferase splicing reporter, luminescence, 30-36 h | Potency, µM (doses to about 46.1 µM), for the others: top-dose activity change, positive = activation, usual class: activators | actives 2.8% (n = 210,000) | AID 1458; note: % of control where 0% means no effect; nearly all actives have a fitted effect of over 55% in size
#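 qHTS luciferase splicing reporter: luminescence rises when SMN2 exon 7 is included in transfected HEK293 cells. Compound exposure lasted 30-36 h at 37C, with 4.5 mM final sodium butyrate as control, followed by a ONE-Glo read.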
# Rab9 promoter act: Rab9 promoter activation; Huh7 Rab9 promoter-luciferase reporter, luminescence, 24 h; Potency, µM (series often up to 9.22 µM), for the others: at the highest dose activation, negative = inhibition, hits mostly activators; actives 2.8% (n = 320,000); AID 485297; note: % of control where 0% means no effect; nearly all actives have a fitted effect of over 60% in size
#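 Using Huh7 cells stably transfected with Rab9 promoter–luciferase, compounds were incubated 24 h at 37 °C, 5% CO2; luciferase luminescence was read 10 min after reagent addition.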
# Starred values were filed as active, the others as inactive; u = inconclusive; x = no result shown; [ ] = remark or other dose. Calls come from the whole dose curve; as a rule, active = well fitted curve in the direction sought with a large enough effect; inconclusive = small, poorly fitted or top-dose-only effect, or another doubt; inactive = no such curve, though single readings can be large; an effect the other way counts as inactive or inconclusive. Potency is the fitted concentration of half-maximal effect.
SMILES,NPC1 promoter act,Luc counter,ELG1 genotoxic,FLuc modulator,SMN2 splice up,Rab9 promoter act
CS/C(N)=N/N=C/c1c(O)ccc2ccccc12,-1.2%,x,u,3.01µM*,x,u
Cc1cc(C)nc(SCC(=O)c2cc3ccccc3oc2=O)n1,1.7%,-0.2%,-0.3%,-7.7%,-9.2%,-0.8%
Cc1ccccc1Cn1ccn(-c2ccc(F)c(F)c2)c(=O)c1=O,x,x,x,-0.8%,x,x
Oc1ccc(/C=C/c2ccnc3ccccc23)cc1,10.4%,2.8%,10.8%,23.9µM*,20.5%,17.0%
Cc1cc(C)cc(NC(=O)CCc2c(C)nn(-c3ccc(N4CCCCC4)nn3)c2C)c1,u,x,9.9%[9.26 µM],4.78µM*,x,u
COc1ccc(C)cc1NC(=O)CCc1c(C)nn(-c2ccc(N3CCCCC3)nn2)c1C,u,x,4.4%,12µM*,x,u
COc1ccc(/C=C2\CCc3ccccc3C2=O)cc1Cn1cccn1,0.7%,-1.8%,u,5.36µM*,-11.7%,1.6%
Cc1cccc(C)c1NC(=O)c1ccc(N2CCCC2=O)cc1,-0.5%,x,0.4%,0.3%,x,0.1%
Cc1c(C(=O)Nc2cccnc2Cl)oc2ccccc12,2.51µM*,x,u,u,x,3.16µM*
CCc1ccc(-c2cc(C(=O)N/N=C/c3ccco3)[nH]n2)cc1,12.7%,-5.4%,-6.7%,u,0.5%,0.6%
CCN(CC)c1ccc(NC(=O)c2cnn(-c3ccccc3)c2-n2cccc2)c(C)c1,x,x,x,-13.1%,u,x
NS(=O)(=O)c1ccc2nc(NC(=O)c3ccc(Br)o3)sc2c1,u,-3.7%,u,9.53µM*,17.8µM*,u
CS(=O)(=O)c1ccc2nc(NC(=O)c3ccc(Cn4cc(Br)cn4)o3)sc2c1,u,x,-2.8%,4.78µM*,x,19.8%
CC(C)(C)n1cnc2cc(NC(=O)c3ccc(Cl)cc3)ccc21,0.562µM*,x,2.91µM*,4.78µM*,x,0.501µM*
CCCOC(=O)CSc1nnc(-c2ccc(Cl)cc2Cl)o1,1.9%,-2.7%,1.0%,15.1µM*,-3.8%,-1.5%
CCOC(=O)CSc1nc(N)c(C#N)c(-c2ccc(OC)cc2)c1C#N,0.5%,x,6.6%,-1.4%,x,3.2%
Cc1cc(C)c2nc(NC(=O)c3ccc([N+](=O)[O-])o3)sc2c1,-0.5%,x,-7.1%,u,x,21.0%
O=C(CSc1nc2c([nH]c3ccccc32)c(=O)n1-c1ccccc1)N1CCCc2ccccc21,x,x,x,-4.4%,x,x
Cc1ccc(NC(=O)CN(C)C(=O)CSc2nnc(NC(C)C)s2)cc1,11.6%,x,4.0%,0.2%,x,1.9%
Cc1ccc(-c2ocnc2C(=O)Nc2nc(C)cs2)cc1,u,x,13.5%,u,x,27.1%
CCCCOC(=O)CSc1nnc(-c2ccccc2)o1,x,x,x,-15.9%,x,x
COc1ccc(/C=C2\SC(=S)N(c3cccnc3)C2=O)cc1,3.0%,x,3.9%,6.2%,x,3.0%
COc1ccc2cc3cc(C(=O)N4CCCC(C)C4)oc3nc2c1 (stereo not given),2.51µM*,x,u,5.36µM*,x,2µM*
Cc1ccc(/C=N/c2sc(Cc3ccccc3)c(C)c2C(N)=O)o1,-0.1%,-2.8%,0.1%,-5.9%,22.2%,2.1%
CCC(=O)OCn1nnc2ccccc2c1=O,4.6%,-2.6%,3.4%,0.9%,-43.3%,-3.8%
SMILES,NPC1 promoter act,Luc counter,ELG1 genotoxic,FLuc modulator,SMN2 splice up,Rab9 promoter act
Cc1cccc(-c2cc(NC(=O)C(C)(C)C)n(-c3ccccc3)n2)c1,x,x,x,21.3µM*,x,x
COc1ccc(-c2cc(C(=O)OC3CCOC3=O)c3ccccc3n2)cc1OC (stereo not given),8.7%,2.5%,4.1%,13.5µM*,-3.5%,-2.5%
CCc1ccc(-c2cc(C(=O)NCc3ccccn3)c3ccccc3n2)cc1,2.4%,u,-13.1%,0.849µM*,1.9%,25.9%
CCOC(=O)c1c(-c2ccc(C)cc2C)csc1NC(=O)c1ccccc1Cl,x,x,x,-4.7%,-14.2%,x
COc1cc(NC(=O)CSc2ncc(S(=O)(=O)c3ccc(Br)cc3)c(=O)[nH]2)cc(OC)c1,x,x,x,u,-9.3%,x
C=CCc1cccc(/C=N/NC(=O)c2ccc3nc[nH]c3c2)c1O,-42.2%,x,u,16.9µM*,x,-49.5%
CCN(CC)S(=O)(=O)c1ccc(-c2cn3cc(Cl)ccc3n2)cc1,17.5%,x,5.7%,u,x,20.4%
Cc1cc(C)cc(NC(=O)Nc2cccs2)c1,x,x,x,9.53µM*,15.2%,x
CCCc1nc2ccccc2n2c(-c3ccc(C)cc3)c3c(=O)n(C)c(=O)n(C)c3c12,x,x,x,-19.1%,-0.8%,x
CCOc1ccc(NC(=O)Cn2nc(CC)n3c(cc4sccc43)c2=O)cc1,x,x,x,5.4%,1.1%,x
CCn1c(=O)c2sccc2n2c(CCC(=O)Nc3ccc(F)cc3)nnc12,x,x,x,-1.7%,-5.6%,x
COc1ccc(-c2nnc(SCC(=O)Nc3ccccc3OC)o2)cc1,2.82µM*,0.2%,u,26.9µM*,11.2µM*,1.58µM*
O=C(Nc1cccnc1)c1cc(-c2ccc(Br)cc2)on1,-0.5%,-3.9%,5.8µM*,2.13µM*,10.7%,0.1%
Cc1ccc(-c2cc(C(=O)NCc3cnn(C)c3)c3cc(Br)ccc3n2)cc1,3.6%,3.1%,u,1.07µM*,-2.8%,24.4%
CCCc1cnc2c(c1SCc1cccc(F)c1)c(=O)n(C)c(=O)n2C,x,x,x,-0.2%,x,x
CCOc1ccc(CCNC(=O)CCSCc2ccc(Cl)cc2)cc1OCC,x,x,x,-0.4%,x,x
O=[N+]([O-])c1nn(-c2ccc3c(c2)OCCO3)n(O)c1=NCCC1=CCCCC1,u,0.1%,u,u,u,3.55µM*
CCc1ccc(NC(=O)c2onc(C)c2Cl)cc1,2.51µM*,-1.8%,5.17µM*,3.38µM*,14.1µM*,2µM*
CCN(c1ccc(NC(=O)c2ccc(N3CCCC3=O)cc2)cc1)C(C)C,-15.7%,x,6.51µM*,u,x,-24.1%
CCSc1ccc(-c2ccc(C)cc2)nn1,1µM*,-16.9%,u,2.39µM*,10µM*,0.708µM*
Cc1cccc(-n2c(=O)c3c(c4cc(C)ccc4n3C)n(CC(=O)NCCC3=CCCCC3)c2=O)c1,x,x,x,-1.0%,x,x
CCOC(=O)Cc1csc(NC(=O)/C=C/c2ccc(OC)cc2)n1,28.6%,-9.1%,-2.2%,1.35µM*,-13.0%,11.5%
CCOc1ccc(CCNC(=O)C2CCCN(c3nnc(C)c4c(C)n(-c5ccccc5)nc34)C2)cc1 (stereo not given),x,x,x,0.8%,x,x
CC(C)=C[C@H]1[C@@H](COC(=O)c2ccccc2Cl)C1(C)C,x,-1.0%[7.66 µM],x,x,-7.3%[9.22 µM],x
CC(C)(C)n1ncc2c(=O)n(Cc3cccc(C#N)c3)cnc21,x,x,x,3.5%,x,x

# Screening results: PubChem BioAssay, National Center for Advancing Translational Sciences (NCATS)
